The values below come from PubChem BioAssay AID777 (Sanford-Burnham Center for Chemical Genomics, 2007).

About 19,000 (20%) of roughly 96,000 compounds were called active. A selection follows. A number with no mark means an inactive call.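 The calls were made as follows: active = blocking of liver enzyme CYP2C9 beyond about 50% at 5 µM (limit read from the data); inactive = the rest.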

The target of the assay is Cytochrome P450 2C9 (Homo sapiens) (UniProt P11712). The assay is described as follows: blockers of cytochrome P450 2C9 activity – biochemical, luminescence, ADME assay, primary screen (AID 777). The conditions noted are these: CYP2C9 Supersomes, luciferin-H conversion, at 5 µM, active compounds read high.
Cytochrome P450 2C9 (Homo sapiens), sequence (P11712 whole entry, looked up): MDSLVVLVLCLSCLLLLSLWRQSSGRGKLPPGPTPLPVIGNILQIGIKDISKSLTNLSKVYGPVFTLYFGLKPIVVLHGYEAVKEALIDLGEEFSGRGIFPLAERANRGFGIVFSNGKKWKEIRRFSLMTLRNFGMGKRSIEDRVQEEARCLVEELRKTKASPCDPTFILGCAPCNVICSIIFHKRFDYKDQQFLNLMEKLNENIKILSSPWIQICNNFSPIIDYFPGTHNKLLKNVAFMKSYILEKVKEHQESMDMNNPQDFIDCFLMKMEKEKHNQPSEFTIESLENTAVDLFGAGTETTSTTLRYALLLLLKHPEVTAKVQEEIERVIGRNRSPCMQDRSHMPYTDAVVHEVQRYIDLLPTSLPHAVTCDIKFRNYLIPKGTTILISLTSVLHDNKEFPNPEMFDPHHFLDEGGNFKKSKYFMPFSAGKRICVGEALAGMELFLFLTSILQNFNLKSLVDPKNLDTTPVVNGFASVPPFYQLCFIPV
One may read the inhibition as the drop in the measured response relative to a control, in per cent. As to `CCc1nc2ccccc2c(=O)n1-c1cccc(OC)c1`, the inhibition was -4%.
For `CSC1=NP(=S)(SC)N(C)c2nc3n(c21)CCC3` (stereo not given), the inhibition is 9.2%.
The figure for `O=c1c2ccccc2nc(-c2ccc(Cl)cc2Cl)n1-c1ccncc1` is 17.2%; for `COc1ccc(S(=O)(=O)NCc2ccc(C(=O)N3CCC4(CC3)OCCO4)cc2)cc1` it is 4.3%; for `CC(=NC1CCN(Cc2ccccc2)CC1)c1c(O)n(C)c(=O)n(C)c1=O` it is 17.4%.
The value for `COc1ccc(-c2nc(CS(=O)CC(=O)N3CCC4(CC3)OCCO4)c(C)o2)cc1` (stereo not given) was 14.5%.
As to `Cc1ccc(P(=S)(c2ccc(C)o2)N2CCOCC2)o1`, the inhibition is 11%.
The figure for `C/C(CCc1c[nH]c2ccccc12)=N\O` is -21.6%; for `O=C(CCN1CCCCC1)NCC(=O)Nc1ccc(Br)cc1C(=O)c1ccccc1` it is -14.9%; for `CC12CN3CC(C)(CN(C1)C3c1cccs1)C2` (stereo not given) it is -10.5%.
The value for `Cc1cc(OCc2cc(C(=O)O)oc2C)c2c3c(c(=O)oc2c1)CCCC3` was 22.2%; that for `O=C1NC(=O)C(C/C=C/c2ccccc2)C(=O)N1` was -3%.
Consider `COc1ccc(C2NCc3ccc4c(c3-n3cccc32)OCO4)cc1OC` (stereo not given), for which the inhibition is 10.3%.
The figure for `CCCCCn1c(=O)c(C(=O)NCc2ccccn2)c(O)c2ccccc21` is 78.1% (active).
As to `COC(=O)C(O)(c1ccc(NC(=O)c2ccco2)c(OC)c1)C(F)(F)F` (stereo not given), the inhibition was 75.9% (active).
The value for `Cc1ccc(C)c(NC2=NCCCS2)c1` was -2.6%; that for `CCCCCn1c(=O)c(C(=O)Nc2c(C)n(C)n(-c3ccccc3)c2=O)c(O)c2ccccc21` was 25.9%; that for `CC(=O)NC(=O)NC(C)Cc1ccccc1` (stereo not given) was -12.4%.
The figure for `C=Cn1ccnc1P(=S)(c1cc(N(CC)CC)ns1)c1nccn1C=C` is 12.6%; for `CC1(C)C(c2ccccc2)=NC(c2cccnc2)=[N+]1[O-]` it is 38.2%.
Take `CCN1CCN(C(=O)Cc2coc3cc(C)cc(C)c23)CC1`: the inhibition is -3.2%.
The figure for `COc1ccccc1CN1CCN(C(=O)Cc2ccccc2)CC1` is 31.5%.
The figure for `CC(=O)c1ccc(OC(NC(=O)Cc2ccccc2)C(Cl)(Cl)Cl)cc1` (stereo not given) is 86.4% (active).
The figure for `CN1C2C=C(N(C(=O)c3ccc(Cl)cc3)c3ccccc3)CC1CC2` (stereo not given) is 6.8%; for `CCC(=NCCCO)c1c(O)n(-c2ccc(OC)cc2)c(=O)[nH]c1=O` it is -2.8%; for `Cn1c(O)c(C=NCCCC(=O)O)c(=O)n(C)c1=O` it is -3.8%.
For `COc1ccc(CN2CCN(c3ccccc3F)CC2)c(OC)c1`, the inhibition is 60.9% (active).
The figure for `CCOP(=S)(OCC)SCOC(=O)NCC(=O)OC` is 71.1% (active).
The value for `COC(=O)C(c1ccccc1)N1CCCCCC1` (stereo not given) was 5.8%; that for `CCN1c2nc3c(C)cccn3c(=O)c2CC2(C(=O)N(C)C(=O)N(C)C2=O)C1C` (stereo not given) was -8.4%.
For the compound `OC(CNC1CCCCC1)c1ccccc1` (stereo not given), the inhibition is 28.7%.
In the case of `O=C(C1CC(=O)N(C2CCCC2)C1)N1CCC2(CC1)OCCO2` (stereo not given), the inhibition was 9.5%.
The figure for `O=C(CN1CCCCC1)Nc1ccc(Br)cc1C(=O)c1ccccc1Cl` is 8.7%.
The figure for `Cc1nc2nc(C)c(CCC(=O)N3CCC4(CC3)OCCO4)c(C)n2n1` is 3.8%.
The figure for `CC(=O)N1CN2CN(C(C)=O)CC(C(=O)c3ccc(Br)cc3)(C2)C1` is -14.6%; for `Cn1c(O)c(C=Nc2ccc3c(c2)CCC3)c(=O)n(C)c1=O` it is 11.5%.
Regarding `CCNc1nc2[nH]c(=O)c3c(c2s1)OC(N)=C(C#N)C3c1cccs1` (stereo not given), the inhibition is -5.9%.
The figure for `CCOc1ccc(CN(CCCl)CCCl)cc1C(=O)OC` is 97.3% (active).
The figure for `CCC(=NCc1ccco1)c1c(O)n(Cc2ccccc2)c(=O)[nH]c1=O` is 35.4%; for `C[N+]12CN3CN(CN(C3)C1)C2` it is 0.8%.
The figure for `CCCCCCN=C(CC)c1c(O)n(CCCC)c(=O)[nH]c1=O` is 93.6% (active); for `CCOC(=O)CC1=C(C(=O)OCC)C2(C(=O)N1)C(C(=O)OC)=C(N)Oc1ccccc12` (stereo not given) it is 20.6%.
On to `Cc1cccc(N2C(=O)NC(=O)/C(=C\c3cnn(-c4ccccc4)c3)C2=O)c1`, for which the inhibition was -9.5%.
Regarding `CCC(=O)CC(c1ccc([N+](=O)[O-])cc1)c1c(O)c2ccccc2oc1=O` (stereo not given), the inhibition is 75.8% (active).
Take `O=C(c1cc(-c2ccncc2)nc2ccccc12)N1CCC2(CC1)OCCO2`: the inhibition was 41.9%.
On to `Cc1ccc(Cn2nnnc2CN2CCC(n3nnc4ccccc43)CC2)cc1`, for which the inhibition is 93.4% (active).
The value for `CC(=O)c1c(O)n(C2CCCCCC2)c(=O)[nH]c1=O` was 82.9% (active).
Take `N[C@@H](Cc1c[nH]c2ccccc12)c1nnc(SCc2c(F)cccc2Cl)o1`: the inhibition was 70.3% (active).
The figure for `O=C(O)C1CSC(c2cccnc2)N1` (stereo not given) is -16.9%; for `O=c1c2ccccc2nc(-c2ccco2)n1-c1ccc(Br)cn1` it is -4.8%; for `CC[N+](CC)(CC)CCCCCCCCCC[N+](CC)(CC)CC` it is -4.4%.
In the case of `O=C(CSC1c2ccccc2-c2ccccc21)N/N=C/c1ccccc1`, the inhibition is 21.3%.
The value for `CC(=NCc1ccc2c(c1)OCO2)c1c(O)[nH]c(=O)[nH]c1=O` was -11.9%; that for `CCOC(=O)C1SC2(C(F)(F)C(F)F)CC1(O)c1c(c(OC)c3occc3c1OC)O2` (stereo not given) was 87% (active).
In the case of `CNC(=O)N(C)c1nnc(C(C)(C)C)s1`, the inhibition was -22.2%.
In the case of `Fc1ccc(N2CCN(Cc3ccc4c(c3)OCO4)CC2)cc1`, the inhibition was 14.2%.
As to `Cc1ccc2c(c1)C1CN(C)CCC1N2C(=O)Cn1nnc(-c2ccccc2F)n1` (stereo not given), the inhibition was 4.5%.
The value for `c1ccc(C2NCc3ccccc3-n3cccc32)cc1` (stereo not given) was 19.1%; that for `CC(=C1C(=O)c2ccccc2C1=O)N1CCN(CCN=Cc2c(O)n(C)c(=O)n(C)c2=O)CC1` was 43.2%.
The figure for `CCOC(=O)c1c(N)n(CCN2CCOCC2)c2nc3ccccc3nc12` is 25.6%; for `Cc1cc(C)cc(NC(=S)NC2CC3CCCC(C2)N3Cc2cccs2)c1` (stereo not given) it is 8.1%.
The figure for `CC(=O)Nc1ccccc1C(=O)OCC(=O)c1cccc2ccccc12` is 80.7% (active).
In the case of `CCOC(=O)C1CN(C)CCC1=O` (stereo not given), the inhibition was 1.1%.
The figure for `O=C1/C(=C\c2ccc3c(c2)OCO3)N2CCC1CC2` is 22.5%.
The value for `Fc1cccc(F)c1CN1CCN(Cc2c(F)cccc2F)CC1` was 7.2%; that for `CCN(CC)C(=O)c1ccc(NC(=O)c2cc(-n3cnnc3)ccc2Cl)cc1` was 32.9%.
The figure for `CC(C)(C)c1ccc(CN2C(=O)CN=C(c3ccccc3)c3ccccc32)cc1` is 18.9%.
For `CCOC(=O)C1=C(C)OC(N)=C(C(=O)OC)C12C(=O)Nc1ccc(Br)cc12` (stereo not given), the inhibition was 22%.
The figure for `CN1CCC(N(C)Cc2cccnc2)CC1` is -6.3%; for `N#Cc1ccc(Cn2cc(C(=O)c3ccco3)c3ccccc32)cc1` it is 77.3% (active).
As for `CCOC(=O)c1c(-c2ccccc2)oc2ccc(OC(=O)N(C)C)cc12`, the inhibition is 55% (active).
Turning to `CCc1cccc2c(C#N)cn(CC(=O)N3CCOCC3)c12`, the inhibition was 37.3%.
In the case of `CCC/C(=N\O)c1c[nH]c2ccccc12`, the inhibition is 10.1%.
For the compound `O=C(c1cc2nc(-c3ccccc3)cc(-c3ccccc3)n2n1)N1CCC2(CC1)OCCO2`, the inhibition was 94.6% (active).
Turning to `CCOC(=O)c1c(N)n(Cc2ccccc2)c2nc3ccccc3nc12`, the inhibition is 12%.
The value for `O=C(c1cc(S(=O)(=O)N2CCOCC2)ccc1F)N1CCC2(CC1)OCCO2` was -0.4%; that for `CC(C)c1ccc(O)c(CN2CCN(c3ccccc3)CC2)c1` was 19.1%.
As to `CN1CCN(C(=O)COc2ccc(C(C)(C)C)cc2Br)CC1`, the inhibition was -18%.
The figure for `CC1=C(C(=O)Nc2ccccc2)SCCO1` is -1.2%; for `CCC(=NCCc1ccccc1)c1c(O)n(C2CCCCC2)c(=O)[nH]c1=O` it is 68.4% (active); for `CC(C)c1ccc(OCC(=O)N2CCN(C)CC2)c(Br)c1` it is -1.3%.
The figure for `COc1ccc(CCn2c(O)c(C=NCCCn3ccnc3)c(=O)[nH]c2=O)cc1OC` is 61.3% (active).
The figure for `CCN(CC)P(=O)(Oc1cccc(C)c1)N(CC)CC` is 46.2%; for `CN1CCN(Cc2ccccc2C(F)(F)F)CC1` it is 0.4%; for `COC(=O)N(c1ccc(OC)cc1)P1(=S)OCCC(C)O1` (stereo not given) it is 12.9%.
`c1cncc(CNC2=NCCC2)c1`: the inhibition was -10.2%.
The figure for `COC(=O)CN1C(=O)C2(C(C(=O)OC)=C(N)Oc3ccccc32)C2=C1CC(C)(C)CC2=O` (stereo not given) is 38.6%; for `CC(=NCC1CCCO1)c1c(O)n(-c2ccccc2)c(=O)[nH]c1=O` (stereo not given) it is 27.9%; for `C=CCN1C(=O)C2(C(C(=O)OCC)=C(N)Oc3c2c(=O)oc2ccccc32)c2ccccc21` (stereo not given) it is 88.5% (active).
The figure for `CCOC(=O)c1c(C)c(C(=O)N2CCC3(CC2)OCCO3)c(C)n1CC` is 31.2%.
As for `COc1ccccc1N=C1SCCCN1C`, the inhibition was -3.6%.
For `CCOC(=O)C(O)(c1ccc(NC(=O)c2ccco2)c(OC)c1)C(F)(F)F` (stereo not given), the inhibition was 71.4% (active).
The value for `CCCC(C)n1[nH]c(=O)c2c1NC(=O)CSC2c1ccc(OC)c(OC)c1` (stereo not given) was 1.7%.
The value for `COc1ccccc1N1CCN(C(CNC(=O)Oc2ccccc2)c2cccnc2)CC1` (stereo not given) was 44.1%.
The value for `COc1ccc(C(=O)C2CN(C)CC2C(=O)c2ccc(OC)cc2)cc1` (stereo not given) was 12.4%; that for `CCCCn1c(O)c(C(CC)=NCc2ccco2)c(=O)[nH]c1=O` was 56.4% (active); that for `Cc1nc2ccccn2c1P(=S)(N1CCCCC1)N1CCCCC1` was 11.7%.
For `Cn1c(C(=O)N2CCC(C(=O)N3CCC4(CC3)OCCO4)CC2)cc2sccc21`, the inhibition was -32.3%.
In the case of `COc1ccccc1-n1c(O)c(C=NC2CC2)c(=O)[nH]c1=O`, the inhibition is -3.5%.
As to `CCOc1ccc(C2SCC(=O)Nc3c2c(C)nn3C2CCOC(C)(C)C2)cc1` (stereo not given), the inhibition is 7.4%.
As for `CN(C)C(=O)NC(O)C(Cl)(Cl)Cl` (stereo not given), the inhibition was 74.8% (active).
The figure for `Nc1ccc(C(=O)N/N=C2/CN3CCC2CC3)cc1` is 8%; for `COc1ccc(CCn2c(O)c(C=NC3CC3)c(=O)[nH]c2=O)cc1OC` it is 16.5%; for `Cc1cc(N2C(=O)C3CCCN3C2c2ccc(Cl)c(Cl)c2)no1` (stereo not given) it is 41.4%.
The figure for `Cc1cccc(-n2c(C)nc3cc(C(=O)N4CCC5(CC4)OCCO5)ccc32)c1` is 13.7%; for `O=C(COc1ccc2ccccc2c1)N1CCN(Cc2ccncc2)CC1` it is 90.5% (active).
Turning to `CNP1(NC)=Nc2nn(-c3ccccc3)c(N)c2C(c2ccccc2)=N1`, the inhibition was -4%.
The figure for `CCOC(=O)C(O)(c1ccc(N)c(OC)c1)C(F)(F)F` (stereo not given) is 25.7%; for `NC(=O)Nc1cccc(C(F)(F)F)c1` it is -12.3%.
In the case of `CCN(CC)CCOC(=O)c1cc2cc(COC)ccc2o1`, the inhibition is -1.3%.
Take `CC(=O)N(C1=NCCCS1)c1ccccc1F`: the inhibition was 18.1%.
Regarding `CN1CCN(Cc2ccc(OC(F)(F)F)cc2)CC1`, the inhibition was 3.1%.
The figure for `COc1cc(Cn2c(N)c(C(=O)NCc3ccco3)c3nc4ccccc4nc32)cc(OC)c1OC` is 100% (active).
The figure for `Cc1ccc(N(C)C(=O)Oc2cccc3ccc(C)nc23)cc1` is 36.4%.
`c1ccc2sc(C3CCCNC3)nc2c1` (stereo not given): the inhibition was -23%.
